ROMK mod – modulates human ROMK potassium channel activity | P48048 | Tet-inducible ROMK, thallium flux fluorescence; actives lie on both sides | B-score at 10 µM | 130,000 tested, 2% active | AID 1918;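 active means signal ratio slope over the read window, or its plate-corrected B-score, at least 3 SD from the plate mean, either direction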;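 further: B-score of the F/F0 ratio slope over 7 to 12 s after thallium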
PTEN del growth – PTEN-deleted cell growth suppression; HCT116 PTEN-null viability, CellTiter-Glo, 60 h; stronger effect = lower value; viability, % at 10 µM; 140,000 tested, 1.2% active;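 active means viability at or below a set limit, 4 SD under the median of all tested compounds, cut at about 3.7% in these data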;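 further: PTEN knockout HCT116 line with beta catenin targeted HCT116 as companion control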
Insulin prom inh – TRM-6 insulin promoter activity inhibition; inhibition, % at 2 µM; 130,000 tested, 0.9% active; TRM-6 cells (human fetal islet line), insulin promoter-eGFP reporter, imaging; reporter expression induced with tamoxifen;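 active means inhibition above the mean plus 3 SD, with well images judged a real hit on visual review, cut at about 60% in these data, passing the limit was not always enough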
HCT116 bCat-KO – beta-catenin-lacking colon tumor cell growth suppression; viability, % at 10 µM; AID 818; 140,000 tested, 1.5% active; HCT116 beta-catenin knockout viability, CellTiter-Glo, 60 h; stronger effect = lower value;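 active means viability at or under a set limit, the compound median less 4 SD, cut at about 6% in these data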
p97 inhibitor – human p97 ATPase inhibition. P55072. recombinant p97 ATPase, Kinase-Glo ATP luminescence, 3 h. inhibition, % at 8 µM. 220,000 tested, 0.42% active. AID 1481; in the data active means inhibition above about 15%
L major viab – reduces viability of Leishmania major promastigotes. inhibition, % at 10 µM. resazurin fluorescence viability. 200,000 tested, 9% active; in the data active means inhibition above about 50%;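 further: promastigotes grown with compound for 44 hours at 28 °C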
Numbers stand for hits; – = inactive; · = not tested or not shown. This is a sample that favours compounds with a hit; in the whole collection about 10% have one here.

SMILES	ROMK mod	PTEN del growth	Insulin prom inh	HCT116 bCat-KO	p97 inhibitor	L major viab
CC1=C/C(=N\NC(=S)Nc2cccnc2)CC(C)(C)C1	3	·	·	·	–	99
COc1ccc(-c2cc(-c3ccc(F)cc3)nc(N3CCN(C)CC3)n2)cc1	–	3.4	–	3.3	–	–
O=C(Nc1nc(-c2ccccn2)cs1)c1ncc(Cl)c(Cl)c1Cl	·	–	–	–	–	101
CC(=O)c1cccc(NC(=O)Cc2ccc3c(c2)CCCC3)c1	–	–	·	–	–	81
O=C(CCc1ccccc1)Nc1cc(C(=O)O)cc(C(=O)O)c1	–	·	·	·	–	–
O=C(COc1cccc2ccccc12)NNC(=O)Nc1ccccc1	·	–	–	–	–	–
O=C(c1ccccc1)c1cccc(NC(=O)c2ccc(Br)o2)c1	–	–	–	–	–	97
CCN(CC)S(=O)(=O)c1ccc(Cl)c(NC(=O)COc2ccc3c(C)cc(=O)oc3c2)c1	–	–	–	–	–	–
C/C(=N\Nc1ccc(C(F)(F)F)cn1)c1ccc(S(=O)(=O)NCc2ccco2)cc1	·	–	–	–	–	75
CCC(C(=O)NC(C)(C)C)N(C(=O)Cn1nnc(-c2ccccc2F)n1)c1cccc2c1CCCC2 (centres undefined)	·	–	–	–	–	–
NCCCCCc1nnc(SCC(=O)Nc2cccc(Cl)c2)o1	·	–	·	–	–	–
COC(=O)CS(=O)(=O)c1ccsc1C(=O)Nc1ccc(F)cc1	–	·	–	·	–	–
Cc1ccccc1NC(=O)/C=C/c1ccc([N+](=O)[O-])s1	–	1.4	·	2.0	–	82
COc1ccc(N(C(=O)CCl)C(C(=O)NC2CCCCC2)c2cccnc2)cc1 (centres undefined)	–	2.5	–	2.8	–	98
CCC(=O)N1CCN(c2ccnc3cc(Cl)ccc23)CC1	–	·	·	·	–	·
Cc1ccc(S(=O)(=O)N2CCCCC2)cc1NC(=O)COC(=O)Cc1ccc(Cl)cc1	–	–	–	–	–	–
Cc1sc2nc(CN3CCC(C)CC3)nc(Cl)c2c1C	·	0.8	–	0.9	–	–
CCCNC(=O)CN1C(=O)NC2(CCCc3cc(OC)ccc32)C1=O (centres undefined)	–	–	–	–	–	–
CCOc1ccccc1C(=O)Nc1ccccc1-c1ccccc1	–	–	–	–	–	73
CN(NC(=O)c1ccccc1F)c1ncccc1[N+](=O)[O-]	–	·	·	·	–	·
O=C(CCCn1c(=O)[nH]c2cc(Cl)ccc2c1=O)NCCCN1CCN(c2ccc(F)cc2)CC1	·	·	–	·	–	–
Cc1ccc(S(=O)(=O)N2CCSC2c2ccco2)cc1 (centres undefined)	–	–	·	–	–	–
CCN(CC)c1ccc(NC(=O)CCCOc2cccc(C)c2)cc1	·	·	–	·	–	–
CS(=O)(=O)c1cccc(NC(=O)C2CC2)c1	·	·	·	·	–	–
O=C(NC12CC3CC(CC(C3)C1)C2)N1CCN(C(=O)c2ccco2)CC1	–	·	·	·	–	–
SMILES	ROMK mod	PTEN del growth	Insulin prom inh	HCT116 bCat-KO	p97 inhibitor	L major viab
CCCN1C(=O)/C(=C/c2ccc(C)s2)NC1=S	5.5	–	–	–	–	–
CCSc1nnc(NC(=O)C(C)(C(F)(F)F)C(F)(F)F)s1	–	–	·	–	–	–
O=C(NNc1cccc(Cl)n1)c1cccnc1Cl	–	–	–	–	–	–
O=C(c1ccc(S(=O)(=O)Cc2ccccc2Cl)c([N+](=O)[O-])c1)N1CCN(c2ccccn2)CC1	–	·	–	·	–	89
N/C(Cc1ccc([N+](=O)[O-])cc1)=N\OC(=O)c1ccc(Br)o1	–	–	71.4	–	–	–
CCCCN(C)C1CCN(C(=S)Nc2cccc(OC)c2)CC1	–	·	·	·	–	80
O=C1c2cccc3cccc(c23)C(=O)N1CC1CCN(S(=O)(=O)c2ccc(F)cc2)CC1	–	–	–	–	–	98
Cc1ccc(CN2CCN(CC(=O)N/N=C/c3ccc(C)o3)CC2)cc1	·	·	·	·	–	·
CS(=O)(=O)c1nc(-c2ccccc2)c(-c2ccccc2)[nH]1	–	–	–	–	–	–
CCN(CC)S(=O)(=O)c1ccc(Nc2nc3ccccc3n3nnnc23)cc1	–	–	–	–	–	67
O=C1COc2ccc(-c3csc(=Nc4ccc(OC(F)F)cc4)n3CC3CCCO3)cc2N1 (centres undefined)	·	–	–	–	–	99
Cc1cc2oc(=O)cc(CN3CCN(S(=O)(=O)/C=C/c4ccccc4)CC3)c2cc1C	–	–	–	–	–	96
O=C(N/N=C/c1cc([N+](=O)[O-])ccc1O)c1c[nH]c2ccccc12	–	·	·	·	–	·
CC(C)Oc1ccc(CC2CCC(=O)N(C)C2=O)cc1 (centres undefined)	·	–	–	–	–	–

Screens: PubChem BioAssay, several laboratories
